Results filed as inconclusive are left out. Activity calls are given as the source filed them. Calls come from the whole dose curve; as a rule, active = well fitted inhibition curve with a large enough effect; inconclusive = small, poorly fitted or top-dose-only effect; inactive = flat fitted curve, though single readings scatter. Where a SMILES comes first, the peptide text is derived from it. The star is where a group is joined. βNA = c1ccc2cc(N*)ccc2c1; Cbz = O=C(OCc1ccccc1)*
Each compound was assayed on NIH3T3 (assay: qHTS assay to identify novel small-molecules to repurpose for Merkel cell carcinoma treatment (AID 1296009; note: nearly all actives have a fitted effect of over 60% in size)). Details: MCC and control cell lines, CellTiter-Glo viability, 72 h; at 44.8 µM (top of the series) unless noted.
How it was run: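 Viability readout: ATP luminescence (CellTiter-Glo) after 72 hr drug exposure at 37 degree celsius. Dose-response format was 8 points for NPC and 11 points for MIPE; data normalized to in-plate controls.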
With `NC(N)=NCCC[C@H](NC(=O)c1sccc1NS(=O)(=O)c1cccc2nsnc12)C(=O)O` the outcome was “inactive”. In the case of `Nc1ccc(-n2nc(C(F)(F)F)cc2C(F)(F)F)cc1`, the outcome is reported as “inactive”. `C[C@H](O)C(O)(C(=O)OCc1ccccc1NC(=O)CCC(N)C(=O)O)[C@H](C)O` (stereo partly drawn) was tested, and the outcome was “inactive [at 17.4 µM]”. `CC[C@H](NC(=O)c1c(O)c(-c2ccccc2)nc2ccccc12)c1ccccc1` was tested, and the outcome was “inactive”. With `CC/C=C/C(O)C(O)C1=C(C)C(=O)C2(O1)C(=O)NC(OC)(C(=O)c1ccccc1)C2O` (stereo not drawn) the outcome was “inactive [at 17.4 µM]”. `Fc1cccc(CN(C2=NCCN2)c2c(Cl)cccc2Cl)c1` was tested, and the outcome was “inactive”. In the case of `O=C(O)CCc1cccc(O)c1O[C@@H]1O[C@H](CO)[C@@H](O)[C@H](O)[C@H]1O`, the outcome is reported as “inactive”. With `CCC(C)/C=C(C)/C=C/C1=CC2=CC(=O)C(C)(O)C(OC(C)=O)C2CO1` (stereo not drawn) the outcome was “inactive”. `CC1CC(O)/C=C/C(O)/C=C\C(=O)O1` (stereo not drawn) was tested, and the outcome was “inactive [at 92 µM]”. In the case of `CC(C)CC(NC(=O)OCc1ccccc1)C(=O)NC(CC(C)C)C(=O)NC(CCC(=O)O)C(=O)Nc1ccc2ccccc2c1` (stereo not drawn) (Cbz-Leu-Leu-Glu-βNA; configuration not given here), the outcome is reported as “inactive”. With `COCc1c(O)c(C(=O)O)c(C)c2c1OC(=O)c1c(C)cc(O)c(CO)c1O2` the outcome was “inactive”. For `C=C(C(=O)O)C1CC(O)C2(C)CCCC(C)(O)C2C1` (stereo not drawn), the outcome was “inactive”. In the case of `C=C[C@H]1[C@H](O[C@@H]2O[C@H](CO)[C@@H](O)[C@H](OC(=O)/C=C/c3ccc(O)c(OC)c3)[C@H]2O)OC=C2C(=O)OCC[C@]21O`, the outcome is reported as “inactive [at 17.4 µM]”.
